Reference: PubChem BioAssay (Tox21)
Results filed as inconclusive are left out. Activity calls are given as the source filed them. Unless noted, calls follow the shape of the dose curve; as a rule, active = well fitted curve in the direction sought with a large enough effect in the repeat runs; inconclusive = weak or mixed curves; inactive = no such curve, though single readings can be large; an effect the other way counts as inactive or inconclusive.

How the values were obtained:
[1] = qHTS assay to identify small molecule agonists of the estrogen receptor alpha (ER-alpha) signaling pathway in the presence of an antagonist - cell viability counter screen (AID 1259386);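 also: series mostly up to about 92 µM; cells exposed to compounds for 22 h at 37 °C before the viability read; nearly all actives have a fitted effect of over 30% in size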
Outline: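 Cell viability in VM7Luc4E2 cells (endogenous full-length ER-alpha) measured by CellTiter-Fluor fluorescence in the same wells as the luciferase screen. Cells pre-cultured 5 days in charcoal-stripped serum, then treated 22 h with compounds at 15 concentrations plus 10.0nM ICI-182,780.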

[2] = biological target: Progesterone receptor (Homo sapiens) (UniProt P06401); test: qHTS assay to identify small molecule agonists of the progesterone receptor (PR) signaling pathway (AID 1346784; calls by dose curve; also: nearly all actives have a fitted effect of over 30% in size)
Outline: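 The screen uses PR-UAS-bla HEK 293T cells in charcoal-stripped serum (2%). Compounds are applied for 16 hr at 37C after a 6 hr pre-incubation, and reporter activity is detected with a FRET beta-lactamase substrate after 2 hr at room temperature.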

[3] = biological target: Progesterone receptor (Homo sapiens) (UniProt P06401); test: qHTS assay to identify small molecule antagonists of the progesterone receptor (PR) signaling pathway (AID 1346795; active = well fitted inhibition curve with a large enough effect in the signal ratio in the repeat runs, not every such curve was filed as active; the % refers to the signal ratio)
Outline: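 After 6 hr plating at 37C in 2% stripped-serum medium, PR-UAS-bla HEK293T cells got compounds, then 1 nM R5020. Sixteen hours later, LiveBLAzer substrate was applied for 2 hr at room temperature and fluorescence was recorded.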

[4] = qHTS assay to identify small molecule antagonists of the progesterone receptor (PR) signaling pathway - cell viability counter screen (AID 1346798); also: series mostly up to about 92 µM; nearly all actives have a fitted effect of over 50% in size
Outline: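 Viability was determined by ATP-based luminescence (CellTiter-Glo) in PR-UAS-bla HEK293T cells cultured in 2% charcoal-stripped serum and incubated 16 hr with compounds under R5020 stimulation.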

[5] = qHTS assay to identify small molecule agonists of the progesterone receptor (PR) signaling pathway - cell viability counter screen (AID 1346799; calls by dose curve; also: nearly all actives have a fitted effect of over 45% in size)
Outline: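 Viability was scored by ATP luminescence (CellTiter-Glo, 30 min, room temperature) in the same wells used for the reporter readout, after 16 hr compound exposure of PR-UAS-bla HEK293T cells.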

[6] = qHTS assay to identify small molecule antagonists of the TGF-beta/Smad signaling pathway - cell viability counter screen (AID 1346824); also: nearly all actives have a fitted effect of over 50% in size
Outline: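 SBE-bla HEK 293T cells, incubated overnight, then compound plus 0.25 ng/mL TGF-beta1 (stock added) for 5 hr at 37 C. Viability was read in the same wells by CellTiter-Glo luminescence after 30 min at room temperature.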

[7] = qHTS assay to identify small molecule agonists of the TGF-beta/Smad signaling pathway - cell viability counter screen (AID 1346829); also: top concentration of the series differs between compounds; nearly all actives have a fitted effect of over 45% in size
Outline: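 Tox21 qHTS format: SBE-bla HEK 293T cells treated with DMSO-dissolved compounds for 5 hr; CellTiter-Glo luminescence after 30 min at room temperature.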

[8] = qHTS assay to identify small molecule agonists of the TGF-beta/Smad signaling pathway (AID 1346859; active = well fitted activation curve with a large enough effect in the signal ratio in the repeat runs, not every such curve was filed as active; the % refers to the signal ratio; also: series mostly up to about 77 µM)
Outline: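 Dual-wavelength fluorescence (460/530 nm emission) quantified beta-lactamase expression under the Smad binding element in HEK 293T cells following 5 hr compound treatment at 37 C.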

[9] = Human pregnane X receptor (PXR) small molecule agonists, qHTS cell viability counter screen (AID 1346977); also: nearly all actives have a fitted effect of over 50% in size
Outline: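 HepG2 cells stably carrying the PXR-Luc reporter are cultured with 5% charcoal-stripped FBS and treated with compounds for 24hr. CellTiter-Fluor is added at 23hr and fluorescence is read after 1hr.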

[10] = Caspase-3/7 induction in HepG2 cells by small molecules, qHTS assay (AID 1346978); also: nearly all actives have a fitted effect of over 15% in size
Outline: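 Wild-type HepG2 cells, 2,000/well, settled 5 hr at 37 C and 5% CO2, then compound-treated for 17 hr; caspase-3/7 activity read by luminescent Caspase-Glo 3/7 after 30 min at room temperature.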

[11] = Caspase-3/7 induction in CHO-K1 cells by small molecules, qHTS cell viability counter screen (AID 1346979); also: nearly all actives have a fitted effect of over 35% in size
Outline: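 Seeding: 1,500 CHO-K1 cells/well. Rest: 5hr, 37C. Treatment: compounds in DMSO, 16hr. Read: CellTiter-Fluor, 1hr, fluorescence.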

[12] = Caspase-3/7 induction in CHO-K1 cells by small molecules, qHTS assay (AID 1346980); also: nearly all actives have a fitted effect of over 15% in size
Outline: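 Wild-type CHO-K1 cells exposed to compounds for 17hr at 37 C, 5% CO2. Caspase-3/7 activity then measured by Caspase-Glo 3/7 luminescence after 30min at room temperature.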

[13] = Caspase-3/7 induction in HepG2 cells by small molecules, qHTS cell viability counter screen (AID 1346981); also: series mostly up to about 92 µM; nearly all actives have a fitted effect of over 30% in size
Outline: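 Wild-type HepG2 cells, 2,000/well, settled 5 hr at 37 C, 5% CO2 before compound addition. Viability read by CellTiter-Fluor fluorescence, reagent added after 16 hr compound exposure, then 1 hr at 37C, in the same wells as the caspase read.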

[14] = biological target: Acetylcholinesterase (Homo sapiens) (UniProt P22303); test: Acetylcholinesterase (AChE) small molecule antagonists: colormetric cell-based qHTS assay (AID 1347395; calls by dose curve; also: nearly all actives have a fitted effect of over 30% in size)
Outline: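 Quantitative HTS in attached SH-SY5Y cells: 30 min compound exposure, then 90 min with acetylthiocholine and DTNB at 37 C; colour from thiocholine reports AChE activity.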

[15] = biological target: Thyrotropin-releasing hormone receptor (Homo sapiens) (UniProt P34981); test: qHTS assay to identify small molecule antagonists of the thyrotropin-releasing hormone receptor (TRHR) signaling pathway (AID 1346877; active = well fitted inhibition curve with a large enough effect in the repeat runs, not every such curve was filed as active; also: series mostly up to about 51 µM)
Outline: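 TRHR-expressing HEK293 cells loaded with calcium dye for 2 h at 37 C; compounds pre-incubated 5 min at room temperature before TRH challenge at 1 nM final. Intracellular calcium fluorescence read kinetically for 3 min; 15 concentrations in triplicate.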

[16] = biological target: Thyrotropin-releasing hormone receptor (Homo sapiens) (UniProt P34981); test: qHTS assay to identify small molecule agonists of the thyrotropin-releasing hormone receptor (TRHR) signaling pathway (AID 1346891; calls by dose curve; also: series mostly up to about 58 µM)
Outline: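 Kinetic fluorescence (3 min, 1 s intervals) reported intracellular calcium after compound transfer onto TRHR-Hek293 cells pre-loaded with dye for 2 h at 37 °C.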

[17] = biological target: Nuclear receptor subfamily 1 group I member 2 (Homo sapiens) (UniProt O75469); test: Human pregnane X receptor (PXR) small molecule agonists, qHTS assay (AID 1346982); also: nearly all actives have a fitted effect of over 35% in size
Outline: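 PXR-Luc HepG2 reporter cells (CYP3A4-driven luciferase) in 5% charcoal-stripped FBS medium, plated 5 h before compound addition, then treated 24 h at 37C. Luciferase read by ONE-Glo luminescence after 30 min at room temperature.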

[18] = biological target: Nuclear receptor subfamily 1 group I member 2 (Rattus norvegicus) (UniProt Q9R1A7); test: Rat pregnane X receptor (rPXR) activation by small molecules, qHTS assay (AID 1346983); conditions: rPXR luciferase reporter cells, One-Glo luminescence, 24 h; hits give high values; also: nearly all actives have a fitted effect of over 20% in size
Outline: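 Cell-based rPXR activation assay: rPXR cells, 2,000 per well, rested 5hr at 37 C, then exposed to compounds in DMSO for 24 hr at 37 C. Luciferase activity read by One-Glo luminescence after 30 min at room temperature.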

[19] = biological target: Nuclear receptor subfamily 1 group I member 2 (Homo sapiens) (UniProt O75469); test: CYP3A4 induction through human pregnane X receptor (PXR) by small molecules, qHTS assay (AID 1346984); also: nearly all actives have a fitted effect of over 40% in size
Outline: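 DPX-2 HepG2 cells carrying a PXR response element and CYP3A4-promoter luciferase construct, treated with compounds 24 hr at 37C. Then P450-Glo CYP3A4 Luciferin-IPA substrate (3uM final) for 3 hr at 37C, One-Glo added, luminescence read.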

[20] = biological target: Nuclear receptor subfamily 1 group I member 2 (Homo sapiens) (UniProt O75469); test: Human pregnane X receptor (PXR) activation by small molecules, qHTS assay (AID 1346985); also: nearly all actives have a fitted effect of over 40% in size
Outline: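 DPX-2 cells (HepG2 co-transfected with a PXR response element and a CYP3A4-promoter luciferase construct) were seeded at 2,000 per well, rested 5 hr at 37C, then exposed to DMSO-dissolved compounds for 24 hr. Activation was read as luciferase luminescence.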
% is scaled to controls: 0 for no effect and ±100 for the full control effect.

Chain of Progesterone receptor (Homo sapiens) (P06401 whole entry, looked up): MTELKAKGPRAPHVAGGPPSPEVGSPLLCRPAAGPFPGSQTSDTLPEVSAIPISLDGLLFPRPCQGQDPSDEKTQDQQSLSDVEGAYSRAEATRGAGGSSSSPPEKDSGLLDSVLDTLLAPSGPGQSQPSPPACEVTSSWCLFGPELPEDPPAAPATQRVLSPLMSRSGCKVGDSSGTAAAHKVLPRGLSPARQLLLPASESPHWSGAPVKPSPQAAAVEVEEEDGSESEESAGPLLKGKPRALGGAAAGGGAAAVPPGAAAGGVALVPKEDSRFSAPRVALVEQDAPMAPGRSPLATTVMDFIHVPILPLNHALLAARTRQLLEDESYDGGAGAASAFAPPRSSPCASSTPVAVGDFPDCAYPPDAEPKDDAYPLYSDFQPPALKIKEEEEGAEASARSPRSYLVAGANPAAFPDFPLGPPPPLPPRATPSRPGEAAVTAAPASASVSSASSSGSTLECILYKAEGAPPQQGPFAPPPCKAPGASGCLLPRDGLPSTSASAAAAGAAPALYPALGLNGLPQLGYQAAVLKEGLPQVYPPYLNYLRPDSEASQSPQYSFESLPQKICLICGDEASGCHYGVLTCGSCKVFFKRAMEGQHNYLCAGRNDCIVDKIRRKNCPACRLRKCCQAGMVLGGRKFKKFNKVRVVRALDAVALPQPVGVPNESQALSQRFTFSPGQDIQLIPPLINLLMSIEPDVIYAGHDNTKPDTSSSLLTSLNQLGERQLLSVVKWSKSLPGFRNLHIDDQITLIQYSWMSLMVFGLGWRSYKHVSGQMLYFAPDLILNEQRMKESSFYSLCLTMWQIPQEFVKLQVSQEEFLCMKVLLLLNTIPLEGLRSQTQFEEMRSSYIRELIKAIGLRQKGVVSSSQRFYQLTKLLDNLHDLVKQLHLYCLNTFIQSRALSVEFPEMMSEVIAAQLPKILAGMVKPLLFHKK
Chain of Thyrotropin-releasing hormone receptor (Homo sapiens) (P34981 whole entry, looked up): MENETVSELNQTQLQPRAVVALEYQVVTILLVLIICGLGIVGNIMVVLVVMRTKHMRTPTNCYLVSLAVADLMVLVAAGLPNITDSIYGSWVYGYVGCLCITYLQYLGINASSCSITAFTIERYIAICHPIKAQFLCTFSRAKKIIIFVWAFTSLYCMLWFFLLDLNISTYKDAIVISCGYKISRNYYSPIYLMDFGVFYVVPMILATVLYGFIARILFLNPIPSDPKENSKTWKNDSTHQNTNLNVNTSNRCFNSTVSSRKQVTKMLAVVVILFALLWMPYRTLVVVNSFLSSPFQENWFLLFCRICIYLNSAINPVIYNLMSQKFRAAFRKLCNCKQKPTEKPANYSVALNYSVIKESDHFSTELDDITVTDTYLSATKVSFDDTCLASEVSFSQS
Chain of Acetylcholinesterase (Homo sapiens) (P22303 whole entry, looked up): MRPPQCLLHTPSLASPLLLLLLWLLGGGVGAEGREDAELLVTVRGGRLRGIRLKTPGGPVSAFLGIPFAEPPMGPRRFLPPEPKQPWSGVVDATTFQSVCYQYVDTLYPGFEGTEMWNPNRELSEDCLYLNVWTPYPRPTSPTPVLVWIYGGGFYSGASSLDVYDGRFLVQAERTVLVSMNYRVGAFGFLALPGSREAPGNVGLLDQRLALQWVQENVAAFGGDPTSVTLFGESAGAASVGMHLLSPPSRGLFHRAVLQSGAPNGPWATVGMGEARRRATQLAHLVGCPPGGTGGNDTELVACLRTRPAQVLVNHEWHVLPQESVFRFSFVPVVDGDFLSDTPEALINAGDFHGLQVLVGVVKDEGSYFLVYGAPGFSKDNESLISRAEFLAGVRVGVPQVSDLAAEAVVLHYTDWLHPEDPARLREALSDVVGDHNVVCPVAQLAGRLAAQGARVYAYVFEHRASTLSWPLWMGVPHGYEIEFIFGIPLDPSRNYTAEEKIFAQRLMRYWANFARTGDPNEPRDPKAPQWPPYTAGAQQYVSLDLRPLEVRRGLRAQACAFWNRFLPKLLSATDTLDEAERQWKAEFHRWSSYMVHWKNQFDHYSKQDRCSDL
Chain of Nuclear receptor subfamily 1 group I member 2 (Homo sapiens) (O75469 whole entry, looked up): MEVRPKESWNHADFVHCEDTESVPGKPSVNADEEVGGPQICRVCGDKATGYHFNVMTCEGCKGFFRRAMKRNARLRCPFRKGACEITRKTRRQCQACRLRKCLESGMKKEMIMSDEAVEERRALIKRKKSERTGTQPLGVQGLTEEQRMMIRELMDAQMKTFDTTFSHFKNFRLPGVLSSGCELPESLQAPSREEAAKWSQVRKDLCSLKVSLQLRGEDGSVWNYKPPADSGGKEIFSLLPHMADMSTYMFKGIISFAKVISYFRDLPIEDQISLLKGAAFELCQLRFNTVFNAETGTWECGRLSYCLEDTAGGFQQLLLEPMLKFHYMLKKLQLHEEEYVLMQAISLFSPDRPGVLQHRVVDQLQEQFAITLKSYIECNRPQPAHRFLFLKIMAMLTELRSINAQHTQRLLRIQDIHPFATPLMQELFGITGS
Chain of Nuclear receptor subfamily 1 group I member 2 (Rattus norvegicus) (Q9R1A7 whole entry, looked up): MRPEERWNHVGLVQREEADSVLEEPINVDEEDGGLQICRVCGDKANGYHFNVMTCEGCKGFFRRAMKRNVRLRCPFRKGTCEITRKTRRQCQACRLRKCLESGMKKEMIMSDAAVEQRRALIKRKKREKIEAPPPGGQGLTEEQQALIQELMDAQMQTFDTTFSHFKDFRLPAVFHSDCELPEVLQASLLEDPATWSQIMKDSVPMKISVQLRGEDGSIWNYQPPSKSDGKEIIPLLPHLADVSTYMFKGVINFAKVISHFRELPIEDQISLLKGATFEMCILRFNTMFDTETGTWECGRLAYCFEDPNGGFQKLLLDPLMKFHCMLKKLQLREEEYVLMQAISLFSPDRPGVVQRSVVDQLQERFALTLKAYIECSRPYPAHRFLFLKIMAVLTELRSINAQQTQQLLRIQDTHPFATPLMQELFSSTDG

ClCOCCl
inactive: Potency [1] | Potency [2] | Potency [3] | Potency [4] | Potency [5] | outcome [6] | Potency [7] | outcome [8] | Potency [9] | outcome [10] | Potency [11] | outcome [12] | Potency [13] | Potency [14]

C=CCCC#N
inactive: Potency [1] | Potency [2] | Potency [3] | Potency [4] | Potency [5] | outcome [6] | Potency [7] | outcome [8] | Potency [15] | outcome [16] | Potency [11] | outcome [12] | Potency [13] | Potency [17] | Potency [14]

CC(C)c1ccc(O)cc1
inactive: Potency [1] | Potency [2] | Potency [3] | Potency [4] | Potency [5] | outcome [6] | Potency [7] | outcome [8] | Potency [15] | outcome [16] | outcome [10] | Potency [11] | outcome [12] | Potency [13] | Potency [17] | Potency [14]

O=C(NC(O)C(Cl)(Cl)Cl)NC(O)C(Cl)(Cl)Cl (stereo not drawn)
inactive: Potency [1] | Potency [2] | Potency [3] | Potency [4] | Potency [5] | outcome [6] | Potency [7] | outcome [8] | Potency [15] | outcome [16] | Potency [9] | Potency [11] | outcome [12] | Potency [13] | Potency [17] | max activation [18] -0.374% | Potency [19] | Potency [20] | Potency [14]

COc1cccc(C=O)c1
inactive: Potency [1] | Potency [2] | Potency [3] | Potency [4] | Potency [5] | outcome [6] | Potency [7] | outcome [8] | Potency [15] | outcome [16] | outcome [10] | Potency [11] | outcome [12] | Potency [13] | Potency [17] | Potency [14]

CC(=NC#N)N(C)Cc1ccc(Cl)nc1
inactive: Potency [1] | Potency [2] | Potency [3] | Potency [4] | Potency [5] | outcome [6] | Potency [7] | outcome [8] | Potency [15] | outcome [16] | Potency [9] | Potency [11] | outcome [12] | Potency [13] | Potency [17]

CC(=O)OCC1=C(C(=O)O)N2C(=O)[C@@H](N)[C@H]2SC1
inactive: activity change, negative = cytotoxicity [1] -2.84% [at 19 µM] | activation [2] 0.683% [at 19 µM] | activity change, negative = inhibition [3] 0.73% [at 18.9 µM] | activity change, negative = cytotoxicity [4] 2.66% [at 18.9 µM] | activity change, negative = cytotoxicity [5] 3.69% [at 19 µM] | viability change, negative = cytotoxic [6] -0.755% [at 15.8 µM] | activity change, negative = cytotoxicity [7] -0.572% [at 15.8 µM] | activation [8] -1.32% [at 15.8 µM] | activity change, negative = cytotoxicity [9] 0.727% [at 19 µM] | activity change, negative = cytotoxicity [11] 0.401% [at 19 µM] | caspase-3/7 activation [12] 0.439% [at 19 µM] | activity change, negative = cytotoxicity [13] -1.33% [at 19 µM] | activation [17] -3.67% [at 19 µM] | max activation [18] 4.87% | Potency [19] | Potency [20] | activity, negative = inhibition [14] 1.78% [at 23.6 µM]

CCOP(=S)(OCC)SCCl
inactive: Potency [1] | Potency [2] | Potency [3] | Potency [4] | Potency [5] | outcome [6] | Potency [7] | outcome [8] | Potency [15] | outcome [16] | Potency [9] | outcome [10] | outcome [12] | Potency [13] | Potency [17] | Potency [14]
